# Active and inactive are the calls of the source. The rule behind the calls is not given here.
# Experiments:
# [1] = AOX inhibitors, oxygen consumption, profiling panel (AID 1259412); conditions: AOX-dependent respiration, at 500 µM; for growth (% of control): O2 uptake, measured here: growth; for O2 uptake (% of control): measured here: O2 uptake, control condition (no AOX);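 for growth (% of control): growth monitored over 72 h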
# [2] = test system: alternative oxidase (AOX); assay: as above; conditions: AOX-dependent respiration, at 500 µM, stronger effect = lower value
# [3] = AOX-dependent treatment condition, stronger effect = lower value
compound,measurement,setting,value
O=C(NCc1ccc2c(c1)OCO2)c1cccc(Br)c1,growth (% of control),[1]; [3],88%
same,growth (% of control),[1]; control condition,82.8%
same,O2 uptake (% of control),[1]; stronger effect = lower value,94.7%
same,O2 uptake (% of control),[2],24.4% (active)
NC(=O)c1ccccc1NC(=O)c1ccccc1I,growth (% of control),[1]; [3],93.3%
same,growth (% of control),[1]; control condition,82.7%
same,O2 uptake (% of control),[1]; stronger effect = lower value,112%
same,O2 uptake (% of control),[2],84.5% (inactive)
O=C(Nc1cccc(NC(=O)c2cccc(F)c2)c1)c1cccc(F)c1,growth (% of control),[1]; [3],113%
same,growth (% of control),[1]; control condition,133%
same,O2 uptake (% of control),[1]; stronger effect = lower value,97%
same,O2 uptake (% of control),[2],51.3% (active)
O=C(Nc1cccc(OCc2ccccc2)c1)c1cccc(F)c1,growth (% of control),[1]; [3],86%
same,growth (% of control),[1]; control condition,81.9%
same,O2 uptake (% of control),[1]; stronger effect = lower value,97.4%
same,O2 uptake (% of control),[2],41.2% (active)
COc1cccc(C(=O)Nc2cccc(Br)c2)c1,growth (% of control),[1]; [3],51.9%
same,growth (% of control),[1]; control condition,92%
same,O2 uptake (% of control),[1]; stronger effect = lower value,85.8%
same,O2 uptake (% of control),[2],27.5% (active)
COc1cccc(C(=O)Nc2cccc(NC(=O)c3cccc(OC)c3)c2)c1,growth (% of control),[1]; [3],95.4%
same,growth (% of control),[1]; control condition,96.8%
same,O2 uptake (% of control),[1]; stronger effect = lower value,102%
same,O2 uptake (% of control),[2],79.2% (inactive)
O=C(Nc1cccc(NC(=O)c2ccccc2)c1)c1ccccc1,growth (% of control),[1]; [3],106%
same,growth (% of control),[1]; control condition,103%
same,O2 uptake (% of control),[1]; stronger effect = lower value,92.6%
same,O2 uptake (% of control),[2],44% (active)
COc1cccc(C(=O)Nc2cccc(C(F)(F)F)c2)c1,growth (% of control),[1]; [3],11.8%
same,growth (% of control),[1]; control condition,57.4%
same,O2 uptake (% of control),[1]; stronger effect = lower value,90.2%
same,O2 uptake (% of control),[2],37.6% (active)
O=C(Nc1cccc(C(F)(F)F)c1)c1ccccc1,growth (% of control),[1]; [3],38.9%
same,growth (% of control),[1]; control condition,71.4%
same,O2 uptake (% of control),[1]; stronger effect = lower value,84%
same,O2 uptake (% of control),[2],16.8% (active)
N#Cc1cccc(C(=O)Nc2ccc(N3CCOCC3)cc2)c1,growth (% of control),[1]; [3],96.5%
same,growth (% of control),[1]; control condition,92.2%
same,O2 uptake (% of control),[1]; stronger effect = lower value,105%
same,O2 uptake (% of control),[2],90.5% (inactive)
COc1cc(NC(=O)c2cccc(F)c2)cc(OC)c1OC,growth (% of control),[1]; [3],92.8%
same,growth (% of control),[1]; control condition,80.8%
same,O2 uptake (% of control),[1]; stronger effect = lower value,93.1%
same,O2 uptake (% of control),[2],98.7% (inactive)
O=C(Nc1ccc(N2CCOCC2)cc1)c1cccc(Cl)c1,growth (% of control),[1]; [3],89.6%
same,growth (% of control),[1]; control condition,92.8%
same,O2 uptake (% of control),[1]; stronger effect = lower value,90.9%
same,O2 uptake (% of control),[2],81.3% (active)
COc1cc(NC(=O)c2cccc(Br)c2)cc(OC)c1OC,growth (% of control),[1]; [3],90.6%
same,growth (% of control),[1]; control condition,84.3%
same,O2 uptake (% of control),[1]; stronger effect = lower value,90%
same,O2 uptake (% of control),[2],63.6% (active)
Cc1cccc(C(=O)Nc2cccc(C(F)(F)F)c2)c1,growth (% of control),[1]; [3],54.5%
same,growth (% of control),[1]; control condition,88.4%
same,O2 uptake (% of control),[1]; stronger effect = lower value,101%
same,O2 uptake (% of control),[2],15.2% (active)
O=C(Nc1ccccc1)c1ccccc1,growth (% of control),[1]; [3],69.8%
same,growth (% of control),[1]; control condition,94.3%
same,O2 uptake (% of control),[1]; stronger effect = lower value,99.9%
same,O2 uptake (% of control),[2],67.2% (active)
COc1cc(NC(=O)c2cccc(C#N)c2)cc(OC)c1OC,growth (% of control),[1]; [3],89.6%
same,growth (% of control),[1]; control condition,90.9%
same,O2 uptake (% of control),[1]; stronger effect = lower value,104%
same,O2 uptake (% of control),[2],91.5% (inactive)
O=C(NCc1ccc2c(c1)OCO2)c1cccc(Cl)c1,growth (% of control),[1]; [3],55.3%
same,growth (% of control),[1]; control condition,72%
same,O2 uptake (% of control),[1]; stronger effect = lower value,101%
same,O2 uptake (% of control),[2],14.2% (active)
N#Cc1cccc(C(=O)Nc2cccc(OCc3ccccc3)c2)c1,growth (% of control),[1]; [3],108%
same,growth (% of control),[1]; control condition,90.3%
same,O2 uptake (% of control),[1]; stronger effect = lower value,90.1%
same,O2 uptake (% of control),[2],39.1% (active)
O=C(Nc1cccc(OCc2ccccc2)c1)c1cccc(Cl)c1,growth (% of control),[1]; [3],95.6%
same,growth (% of control),[1]; control condition,92.6%
same,O2 uptake (% of control),[1]; stronger effect = lower value,110%
same,O2 uptake (% of control),[2],76.1% (active)
O=C(Nc1ccccc1)c1cccc(I)c1,growth (% of control),[1]; [3],67.8%
same,growth (% of control),[1]; control condition,86.4%
same,O2 uptake (% of control),[1]; stronger effect = lower value,87.7%
same,O2 uptake (% of control),[2],21.9% (active)
N#Cc1cccc(C(=O)Nc2cccc(F)c2)c1,growth (% of control),[1]; [3],55.1%
same,growth (% of control),[1]; control condition,107%
same,O2 uptake (% of control),[1]; stronger effect = lower value,103%
same,O2 uptake (% of control),[2],53.5% (active)
Cc1cccc(C(=O)Nc2ccccc2C(N)=O)c1,growth (% of control),[1]; [3],74.2%
same,growth (% of control),[1]; control condition,73.9%
same,O2 uptake (% of control),[1]; stronger effect = lower value,92.4%
same,O2 uptake (% of control),[2],60.2% (active)
Cc1cccc(C(=O)Nc2cccc(OCc3ccccc3)c2)c1,growth (% of control),[1]; [3],93.7%
same,growth (% of control),[1]; control condition,109%
same,O2 uptake (% of control),[1]; stronger effect = lower value,108%
same,O2 uptake (% of control),[2],67.8% (active)
O=C(Nc1cccc(Br)c1)c1cccc(Cl)c1,growth (% of control),[1]; [3],65.4%
same,growth (% of control),[1]; control condition,91.3%
same,O2 uptake (% of control),[1]; stronger effect = lower value,95.9%
same,O2 uptake (% of control),[2],12% (active)
COc1cc(NC(=O)c2ccccc2I)cc(OC)c1OC,growth (% of control),[1]; [3],91.6%
same,growth (% of control),[1]; control condition,90.9%
same,O2 uptake (% of control),[1]; stronger effect = lower value,92.4%
same,O2 uptake (% of control),[2],80% (active)
O=C(Nc1cccc([N+](=O)[O-])c1)c1cccc(Br)c1,growth (% of control),[1]; [3],74.5%
same,growth (% of control),[1]; control condition,80.8%
same,O2 uptake (% of control),[1]; stronger effect = lower value,95.1%
same,O2 uptake (% of control),[2],23.6% (active)
NC(=O)c1ccccc1NC(=O)c1ccccc1,growth (% of control),[1]; [3],84.2%
same,growth (% of control),[1]; control condition,88.6%
same,O2 uptake (% of control),[1]; stronger effect = lower value,93.9%
same,O2 uptake (% of control),[2],91.2%
O=C(Nc1cccc(Br)c1)c1cccc(F)c1,growth (% of control),[1]; [3],22.3%
same,growth (% of control),[1]; control condition,90.4%
same,O2 uptake (% of control),[1]; stronger effect = lower value,77.9%
same,O2 uptake (% of control),[2],35.1% (active)
O=C(Nc1ccc(N2CCOCC2)cc1)c1ccccc1I,growth (% of control),[1]; [3],86.7%
same,growth (% of control),[1]; control condition,96.2%
same,O2 uptake (% of control),[1]; stronger effect = lower value,86.1%
same,O2 uptake (% of control),[2],59.6% (active)
N#Cc1cccc(C(=O)Nc2ccccc2C(N)=O)c1,growth (% of control),[1]; [3],99.3%
same,growth (% of control),[1]; control condition,85.5%
same,O2 uptake (% of control),[1]; stronger effect = lower value,107%
same,O2 uptake (% of control),[2],95.7% (inactive)
O=C(Nc1cccc(F)c1)c1cccc(Cl)c1,growth (% of control),[1]; [3],3.11%
same,growth (% of control),[1]; control condition,70.3%
same,O2 uptake (% of control),[1]; stronger effect = lower value,77.2%
same,O2 uptake (% of control),[2],34.1% (active)
COc1cccc(C(=O)Nc2cccc(F)c2)c1,growth (% of control),[1]; [3],7.84%
same,growth (% of control),[1]; control condition,32.6%
same,O2 uptake (% of control),[1]; stronger effect = lower value,79.2%
same,O2 uptake (% of control),[2],44.5% (active)
COc1cccc(C(=O)Nc2cccc(Cl)c2)c1,growth (% of control),[1]; [3],0%
same,growth (% of control),[1]; control condition,33%
same,O2 uptake (% of control),[1]; stronger effect = lower value,76.3%
same,O2 uptake (% of control),[2],33.2% (active)
O=C(Nc1cccc(NC(=O)c2cccc(Br)c2)c1)c1cccc(Br)c1,growth (% of control),[1]; [3],77.6%
same,growth (% of control),[1]; control condition,95.3%
same,O2 uptake (% of control),[1]; stronger effect = lower value,105%
same,O2 uptake (% of control),[2],66.5% (active)
COc1cc(NC(=O)c2cccc(C)c2)cc(OC)c1OC,growth (% of control),[1]; [3],85.5%
same,growth (% of control),[1]; control condition,96.2%
same,O2 uptake (% of control),[1]; stronger effect = lower value,83.6%
same,O2 uptake (% of control),[2],66.4% (active)
N#Cc1cccc(C(=O)NCc2ccc3c(c2)OCO3)c1,growth (% of control),[1]; [3],79.6%
same,growth (% of control),[1]; control condition,79.7%
same,O2 uptake (% of control),[1]; stronger effect = lower value,103%
same,O2 uptake (% of control),[2],66.1% (active)
O=C(Nc1cccc(C(F)(F)F)c1)c1cccc(Br)c1,growth (% of control),[1]; [3],58.1%
same,growth (% of control),[1]; control condition,99.1%
same,O2 uptake (% of control),[1]; stronger effect = lower value,80.2%
same,O2 uptake (% of control),[2],22.3% (active)
O=C(Nc1cccc(C(F)(F)F)c1)c1ccccc1I,growth (% of control),[1]; [3],14.6%
same,growth (% of control),[1]; control condition,92%
same,O2 uptake (% of control),[1]; stronger effect = lower value,79.2%
same,O2 uptake (% of control),[2],14.3% (active)

# Reference: PubChem BioAssay AID1259412 (Laboratorio de Genomica e Expressao (LGE), UNICAMP, 2018)
